In PubChem BioAssay (NCATS):
Records with an inconclusive call do not appear. The source made the active and inactive calls. Unless noted, calls come from the whole dose curve; as a rule, active = well fitted curve in the direction sought with a large enough effect; inconclusive = small, poorly fitted or top-dose-only effect, or another doubt; inactive = no such curve, though single readings can be large; an effect the other way counts as inactive or inconclusive.

How the values were obtained:
[1] = target: Lysosomal acid glucosylceramidase (Homo sapiens) (UniProt P04062); test: Glucocerebrosidase-p2 (AID 348; in the data active = potency below about 10 µM; note: potency is the fitted concentration of half-maximal effect); conditions: purified GBA, blue fluorogenic substrate, 40 min
Sequence of Lysosomal acid glucosylceramidase (Homo sapiens) (P04062 whole entry, looked up): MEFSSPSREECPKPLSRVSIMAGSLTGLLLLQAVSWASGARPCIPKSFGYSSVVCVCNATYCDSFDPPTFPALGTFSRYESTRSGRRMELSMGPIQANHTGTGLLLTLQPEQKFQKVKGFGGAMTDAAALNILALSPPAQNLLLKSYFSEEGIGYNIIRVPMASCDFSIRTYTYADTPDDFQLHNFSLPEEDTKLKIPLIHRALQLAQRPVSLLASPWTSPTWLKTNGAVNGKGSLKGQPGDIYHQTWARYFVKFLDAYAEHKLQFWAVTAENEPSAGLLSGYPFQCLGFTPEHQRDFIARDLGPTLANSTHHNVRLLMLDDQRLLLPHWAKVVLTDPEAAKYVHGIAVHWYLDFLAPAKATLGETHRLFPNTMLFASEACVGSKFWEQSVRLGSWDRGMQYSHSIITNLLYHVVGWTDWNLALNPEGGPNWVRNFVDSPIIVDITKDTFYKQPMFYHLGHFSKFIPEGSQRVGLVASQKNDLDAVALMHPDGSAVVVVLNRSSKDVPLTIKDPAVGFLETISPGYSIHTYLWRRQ
Outline: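 Normal human glucocerebrosidase (0.2 nM) with blue fluorogenic substrate (80 uM final) in citrate/phosphate pH 5.9 with 10mM sodium taurocholate, 0.01% tween-20; 40 min RT, NaOH/glycine stop; fluorescence Ex 365/Em 440; AC50 from a titration from 0.6 nM upwards.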

[2] = target: Cytochrome P450 1A2 (Homo sapiens) (UniProt P05177); test: p450-cyp1a2 (AID 410; calls by dose curve; note: potency is the fitted concentration of half-maximal effect)
Sequence of Cytochrome P450 1A2 (Homo sapiens) (P05177 whole entry, looked up): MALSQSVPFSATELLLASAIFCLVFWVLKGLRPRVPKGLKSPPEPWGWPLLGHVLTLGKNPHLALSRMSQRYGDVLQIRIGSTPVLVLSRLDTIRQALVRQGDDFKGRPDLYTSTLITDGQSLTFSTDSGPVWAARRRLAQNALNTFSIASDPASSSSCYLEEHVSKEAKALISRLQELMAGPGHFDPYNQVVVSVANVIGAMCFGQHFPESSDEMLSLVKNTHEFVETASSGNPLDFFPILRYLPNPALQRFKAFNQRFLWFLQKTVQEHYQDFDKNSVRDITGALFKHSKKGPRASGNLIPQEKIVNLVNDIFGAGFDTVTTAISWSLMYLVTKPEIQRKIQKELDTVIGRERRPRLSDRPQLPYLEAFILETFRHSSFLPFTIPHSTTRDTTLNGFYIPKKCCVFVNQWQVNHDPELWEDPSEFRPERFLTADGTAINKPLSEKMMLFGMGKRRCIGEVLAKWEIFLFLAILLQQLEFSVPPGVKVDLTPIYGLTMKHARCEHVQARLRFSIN
Outline: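 20nM CYP1A2, 100uM Luciferin-ME (=Km), 100mM KPO4; cpd 10 min RT; +NADPH regen, 60 min RT; stop/detect 20 min; luminescence. Normalized to furafylline 57 uM = full inhibition.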

[3] = target: Glucocorticoid receptor (Homo sapiens) (UniProt P04150); test: GR-GFP Redistribution (AID 450;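 active = compounds whose dose series gives a full or clear partial fitted curve of increased nuclear translocation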; note: potency is the fitted concentration of half-maximal effect); conditions: U2OS GR-GFP nuclear translocation, laser cytometry, 2 h
Sequence of Glucocorticoid receptor (Homo sapiens) (P04150 whole entry, looked up, the tested form may be a part): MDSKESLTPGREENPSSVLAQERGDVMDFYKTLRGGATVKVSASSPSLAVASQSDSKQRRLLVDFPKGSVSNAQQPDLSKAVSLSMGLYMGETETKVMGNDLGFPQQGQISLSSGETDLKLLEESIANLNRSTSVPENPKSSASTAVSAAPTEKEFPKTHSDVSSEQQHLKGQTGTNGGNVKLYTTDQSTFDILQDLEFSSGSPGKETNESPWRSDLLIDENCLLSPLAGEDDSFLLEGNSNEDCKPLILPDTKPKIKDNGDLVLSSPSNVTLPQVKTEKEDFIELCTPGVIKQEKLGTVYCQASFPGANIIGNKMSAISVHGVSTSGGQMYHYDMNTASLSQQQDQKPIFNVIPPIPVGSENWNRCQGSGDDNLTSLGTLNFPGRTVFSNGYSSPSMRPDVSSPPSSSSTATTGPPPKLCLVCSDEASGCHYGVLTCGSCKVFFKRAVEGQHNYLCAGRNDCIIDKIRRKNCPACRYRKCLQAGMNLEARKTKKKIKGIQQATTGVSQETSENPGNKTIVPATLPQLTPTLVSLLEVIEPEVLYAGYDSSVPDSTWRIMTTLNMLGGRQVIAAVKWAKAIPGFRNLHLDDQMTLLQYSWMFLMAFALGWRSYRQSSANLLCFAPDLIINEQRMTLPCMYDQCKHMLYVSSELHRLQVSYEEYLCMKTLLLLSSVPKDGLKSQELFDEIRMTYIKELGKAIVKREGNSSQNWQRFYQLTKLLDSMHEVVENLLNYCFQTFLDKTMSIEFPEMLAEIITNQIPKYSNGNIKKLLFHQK

[4] = target: Glucocorticoid receptor (Homo sapiens) (UniProt P04150); test: GR-EFC Redistribution (AID 451; calls by dose curve; note: potency is the fitted concentration of half-maximal effect); conditions: CHO-K1 GR-EFC translocation, beta-gal luminescence, 2 h
Outline: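 Translocation of GR-ED fusion to nuclear EA restores b-gal, read by luminescence after 1 h room-temperature detection. Engineered CHO-K1 biosensor cells, 1,000/well, exposed 2 h at 37 C to titrations up to 46 uM final.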

[5] = target: 3',5'-cyclic-AMP phosphodiesterase 4B (Homo sapiens) (UniProt Q07343); test: qHTS Assay for Inhibitors of PDE-IV (AID 607; active = well fitted activation curve with a large enough effect in the main read-out, with a control signal flat, not every such curve was filed as active; note: % of control where 0% means no effect)
Sequence of 3',5'-cyclic-AMP phosphodiesterase 4B (Homo sapiens) (Q07343 whole entry, looked up): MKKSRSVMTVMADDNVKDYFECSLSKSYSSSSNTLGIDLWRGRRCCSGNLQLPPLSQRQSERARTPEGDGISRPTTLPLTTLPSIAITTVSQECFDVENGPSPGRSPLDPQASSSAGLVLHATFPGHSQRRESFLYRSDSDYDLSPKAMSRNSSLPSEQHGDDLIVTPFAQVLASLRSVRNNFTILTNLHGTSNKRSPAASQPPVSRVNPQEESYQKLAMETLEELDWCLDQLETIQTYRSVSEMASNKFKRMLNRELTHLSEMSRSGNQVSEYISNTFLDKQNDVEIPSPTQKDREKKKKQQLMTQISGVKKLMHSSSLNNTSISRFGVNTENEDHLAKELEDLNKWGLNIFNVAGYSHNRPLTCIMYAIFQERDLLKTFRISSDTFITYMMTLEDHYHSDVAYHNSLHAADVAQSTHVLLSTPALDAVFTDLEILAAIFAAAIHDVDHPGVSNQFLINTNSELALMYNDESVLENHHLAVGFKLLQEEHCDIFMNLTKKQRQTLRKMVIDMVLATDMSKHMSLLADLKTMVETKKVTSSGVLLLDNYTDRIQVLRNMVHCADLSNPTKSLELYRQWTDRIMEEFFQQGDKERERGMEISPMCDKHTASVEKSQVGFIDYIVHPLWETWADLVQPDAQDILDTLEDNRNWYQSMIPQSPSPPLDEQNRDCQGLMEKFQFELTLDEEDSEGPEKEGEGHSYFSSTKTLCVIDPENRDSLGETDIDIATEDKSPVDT
Outline: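 ACTOne HEK293 cells carry a modified cAMP-gated CNG channel and express endogenous PDE4; plated 1000 cells/well, compounds up to 22.9 uM final. Membrane-potential dye fluorescence (ex 535/em 590) was read; parental cells received 10 uM forskolin + 100 uM RO 20-1724.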

[6] = target: Cytochrome P450 3A4 (Homo sapiens) (UniProt P08684); test: qHTS Assay for Activators of Cytochrome P450 3A4 (AID 885); note: nearly all actives have a fitted effect of over 65% in size
Sequence of Cytochrome P450 3A4 (Homo sapiens) (P08684 whole entry, looked up): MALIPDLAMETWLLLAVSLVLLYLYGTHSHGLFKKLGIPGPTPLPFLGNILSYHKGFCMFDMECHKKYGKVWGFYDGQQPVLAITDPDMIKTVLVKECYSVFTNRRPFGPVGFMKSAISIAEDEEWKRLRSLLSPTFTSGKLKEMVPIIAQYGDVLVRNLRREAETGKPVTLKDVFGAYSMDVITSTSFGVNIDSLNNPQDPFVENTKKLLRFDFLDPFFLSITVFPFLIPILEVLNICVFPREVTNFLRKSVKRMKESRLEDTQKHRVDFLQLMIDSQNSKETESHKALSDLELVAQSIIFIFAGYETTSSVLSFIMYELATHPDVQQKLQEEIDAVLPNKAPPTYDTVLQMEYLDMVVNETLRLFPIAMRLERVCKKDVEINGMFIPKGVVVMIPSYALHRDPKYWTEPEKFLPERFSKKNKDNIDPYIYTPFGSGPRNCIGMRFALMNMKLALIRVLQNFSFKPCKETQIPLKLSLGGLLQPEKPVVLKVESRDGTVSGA
Outline: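 CYP3A4 activity: Luciferin-PPXE O-dealkylation, 25uM substrate, 200mM KPO4, RT throughout. Read-out is luciferase luminescence; higher values reflect activation.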

[7] = qHTS Assay for Identification of Small Molecule Agonists for Hypoxia Response Element Signaling Pathway (AID 914; active = well fitted activation curve with a large enough effect in the signal ratio, with a control signal flat, not every such curve was filed as active; the % refers to the signal ratio; note: potency is the fitted concentration of half-maximal effect); conditions: ME-180 HRE-bla reporter, beta-lactamase ratio, CoCl2, 17 h; activation: stronger effect = higher value
Outline: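 Read-out: CCF4 FRET ratio of 460nm to 530nm emission (excitation 405nm) after 2.5 hours at room temperature, taken from HRE-bla ME-180 cells that had been exposed to compound and EC50 CoCl2 for 17 hours.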

[8] = qHTS Assay for Lipid Storage Modulators (AID 1519; calls by dose curve); conditions: Drosophila S3 cells, BODIPY lipid droplet/cell ratio, laser cytometry, cells loaded with oleic acid
Outline: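 Cells seeded at 5,000 per well were treated with compounds over a concentration series and loaded with oleic acid (400 uM, as added). Lipid droplet fluorescence (488 nm excitation, 500-530 nm channel) was read by laser-scanning cytometry and normalized to 20 uM Triacsin C.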

[9] = target: Dual specificity protein kinase CLK4 (Homo sapiens) (UniProt Q9HAZ1); test: qHTS Assay for Inhibitors of CDC-like Kinase 4 (Kinase-Glo Assay) (AID 1770); note: % is set by controls: 0 for no effect and ±100 for the full control effect; nearly all actives have a fitted effect of over 65% in size
Sequence of Dual specificity protein kinase CLK4 (Homo sapiens) (Q9HAZ1 whole entry, looked up): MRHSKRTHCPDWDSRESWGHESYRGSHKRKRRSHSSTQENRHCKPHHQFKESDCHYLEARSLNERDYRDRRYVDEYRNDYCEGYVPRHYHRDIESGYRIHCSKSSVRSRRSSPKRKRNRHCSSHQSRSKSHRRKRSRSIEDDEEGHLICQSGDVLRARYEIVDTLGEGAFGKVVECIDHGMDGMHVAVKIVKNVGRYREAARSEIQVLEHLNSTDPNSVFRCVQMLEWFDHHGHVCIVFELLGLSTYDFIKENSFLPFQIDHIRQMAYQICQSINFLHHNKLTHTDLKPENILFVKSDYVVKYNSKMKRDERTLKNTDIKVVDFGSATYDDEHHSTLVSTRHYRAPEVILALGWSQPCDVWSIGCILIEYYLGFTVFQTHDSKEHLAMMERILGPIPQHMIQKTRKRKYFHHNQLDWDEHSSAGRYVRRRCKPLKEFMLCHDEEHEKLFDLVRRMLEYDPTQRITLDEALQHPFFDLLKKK
Outline: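 Recombinant human Clk4 (25 nM) phosphorylated RS repeat peptide (100 uM) with 1 uM ATP in Tris pH 7.5/MgCl2/EGTA/DTT/Triton buffer for 4.5 h at room temperature. Residual ATP was quantified by Kinase-Glo luciferase luminescence.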

[10] = target: Dual specificity protein kinase CLK4 (Homo sapiens) (UniProt Q9HAZ1); test: qHTS Assay for Inhibitors of CDC-like Kinase 4 (ADP-Glo Assay) (AID 1771); note: % is set by controls: 0 for no effect and ±100 for the full control effect; nearly all actives have a fitted effect of over 70% in size
Outline: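 25 nM Clk4, 100 uM RS peptide, 1 uM ATP (final); 2 mM MgCl2, 0.5 mM EGTA, 2.5 mM DTT, 0.01% Triton X-100; 1 hr RT. ADP-Glo readout: ATP depletion 45 min, conversion/luciferase 30 min, luminescence.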

[11] = target: Dual specificity protein kinase CLK4 (Homo sapiens) (UniProt Q9HAZ1); test: qHTS Assay for Inhibitors of CDC-like Kinase 4 (ADP-FP Assay) (AID 1795); note: % is set by controls: 0 for no effect and ±100 for the full control effect; nearly all actives have a fitted effect of over 60% in size
Outline: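 Recombinant human Clk4 (6.25 nM) phosphorylated RS repeat peptide (100 uM) with 1 uM ATP in Tris pH 7.5/MgCl2/EGTA/DTT/Triton buffer for one hour. ADP was quantified by Transcreener competitive fluorescence polarization against an ADP calibration curve.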

[12] = target: Ubiquitin carboxyl-terminal hydrolase 1 (Homo sapiens) (UniProt O94782); test: Inhibitors of USP1/UAF1: Pilot qHTS (AID 504865);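 note: rhodamine fluorescence freed from ubiquitin-rhodamine substrate followed over time; top concentration of the series differs between compounds; % is set by controls: 0 for no effect and ±100 for the full control effect; nearly all actives have a fitted effect of over 35% in size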
Outline: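 USP1/UAF1 complex (1nM) preincubated with compound 15 min at room temperature, then Ub-Rho substrate (150nM final) added. Fluorescence read kinetically at 480/540 nm, 6 reads every 60 seconds. Buffer: 50mM HEPES pH 7.8, 0.5mM EDTA, 0.1 mg/ml BSA, 1mM TCEP, 0.01% Tween-20.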

[13] = Counterscreen qHTS for small molecule stabilizers of the endoplasmic reticulum resident proteome: GLuc-NoTag assay (AID 1508627);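 note: SH-SY5Y cells given compound then 100 nM thapsigargin to empty ER calcium; 0% = thapsigargin alone and -100% = DMSO vehicle control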
Outline: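 Counterscreen line: SH-SY5Y-GLuc-NoTag cells, treated with compound 19 hr before a 4 hr, 100 nM thapsigargin calcium depletion. Secreted Gaussia luciferase in the medium was measured by luminescence after coelenterazine was added (0.07x final), with cells unlysed.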

[14] = target: Mitogen-activated protein kinase 10 (Mus musculus) (UniProt Q61831); test: JNK3 AlphaScreen Assay (AID 530; active = well fitted curve in either direction with a large enough effect, not every such curve was filed as active;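 note: kinase came from lysate of stimulated human HepG2 cells; signal reports phosphorylation of biotinylated GST-cJun 1-79 at Ser73 with 10 µM ATP; % is set by controls: 0 for no effect and ±100 for the full control effect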)
Outline: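 Kinase buffer: 20 mM Tris-HCl pH 7.6, 10 mM MgCl2, 1 mM DTT, 0.1 mM Na3VO4, 0.01% Tween-20; ATP 10 uM. Substrate biotin-GST-cJun(1-79), enzyme from activated HepG2 lysates. Detection by Ser73 phospho-antibody AlphaScreen.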

[15] = NFAT Signaling Pathway (AID 444; active = well fitted curve in either direction with a large enough effect, not every such curve was filed as active;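 note: carbachol stimulus at about its EC50 of 1 µM final; % is set by controls: 0 for no effect and ±100 for the full control effect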); conditions: Jurkat NFAT-bla M1, carbachol, beta-lactamase ratio, 5 h; at 7.69 µM (top of the series) unless noted
Outline: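 Read-out: CCF4 FRET ratio (460 nm/530 nm) after 1 h RT dye loading, used for %activity and AC50 from titration series. Cells: Jurkat NFAT-β-lactamase/M1 line, treated with compound plus 1 uM carbachol for 5 h, 37 °C.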

[16] = Stat Signaling Pathway (AID 446; active = well fitted curve in either direction with a large enough effect, not every such curve was filed as active;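 note: ME-180 cervical cancer cells given 40 pM IL-6 alongside compound; SIE-controlled beta-lactamase reporter measured as 460/530 nm FRET emission ratio; % is set by controls: 0 for no effect and ±100 for the full control effect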); conditions: ME-180 SIE beta-lactamase reporter, IL-6 stimulated, 5 h; at 7.69 µM (top of the series) unless noted
Outline: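 Compound effects on IL-6-induced STAT reporter activity were measured in ME-180 cells. After overnight culture, cells were co-treated with 40 pM IL-6 for 5 hrs before beta-lactamase substrate loading at room temperature.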

[17] = Confirmatory qHTS for small molecule stabilizers of the endoplasmic reticulum resident proteome: Secreted ER Calcium Modulated Protein (SERCaMP) assay (AID 1508628); note: potency is the fitted concentration of half-maximal effect; nearly all actives have a fitted effect of over 40% in size
Outline: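 GLuc-SERCaMP-expressing SH-SY5Y cells, pretreated 16 h with compound, are challenged with thapsigargin to empty ER calcium stores; after 4 h, coelenterazine is added directly to the medium and luminescence is imaged.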

[18] = AP1 Signaling Pathway (AID 357; active = well fitted curve in either direction with a large enough effect, not every such curve was filed as active;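 note: ME-180 reporter cells stimulated with EGF at its EC50 level; % is set by controls: 0 for no effect and ±100 for the full control effect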); conditions: ME-180 (cervical carcinoma) AP-1-bla reporter, EGF-induced, beta-lactamase ratio, 5 h; at 7.69 µM (top of the series) unless noted
Outline: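 Titration-series screen for positive or negative modulators of EC50 EGF-induced signaling in ME-180 cells carrying an AP-1-driven beta-lactamase reporter. After 5 hours at 37 degrees Celsius, CCF4 460nm/530nm emission ratio gave %Activity; AC50 values derived.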

[19] = target: Cytochrome P450 2C19 (Homo sapiens) (UniProt P33261); test: qHTS Assay for Inhibitors and Substrates of Cytochrome P450 2C19 (AID 899); note: potency is the fitted concentration of half-maximal effect; nearly all actives have a fitted effect of over 60% in size
Sequence of Cytochrome P450 2C19 (Homo sapiens) (P33261 whole entry, looked up): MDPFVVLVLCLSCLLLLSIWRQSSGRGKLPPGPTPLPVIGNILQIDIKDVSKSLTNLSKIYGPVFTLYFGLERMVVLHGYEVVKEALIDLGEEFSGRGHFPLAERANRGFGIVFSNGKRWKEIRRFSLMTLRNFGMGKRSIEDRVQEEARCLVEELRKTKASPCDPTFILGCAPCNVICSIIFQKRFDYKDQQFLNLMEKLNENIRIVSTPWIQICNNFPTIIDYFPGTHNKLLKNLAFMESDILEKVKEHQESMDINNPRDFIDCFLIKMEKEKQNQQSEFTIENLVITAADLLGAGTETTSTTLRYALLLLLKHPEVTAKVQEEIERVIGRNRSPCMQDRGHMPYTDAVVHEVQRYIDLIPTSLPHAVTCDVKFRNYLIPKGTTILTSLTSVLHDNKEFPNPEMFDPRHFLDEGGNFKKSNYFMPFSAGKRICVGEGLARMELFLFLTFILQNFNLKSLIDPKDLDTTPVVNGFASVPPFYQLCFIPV
Outline: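 Reactions contain 5nM enzyme, 10uM Luciferin-H EGE (KM) and 50mM KPO4; compound preincubates 10 min at 37C, NADPH regeneration starts turnover for 60 min. Luminescence after detection reagent gives activity.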

[20] = target: Cytochrome P450 2C9 (Homo sapiens) (UniProt P11712); test: qHTS Assay for Inhibitors and Substrates of Cytochrome P450 2C9 (AID 883); note: potency is the fitted concentration of half-maximal effect; nearly all actives have a fitted effect of over 60% in size
Sequence of Cytochrome P450 2C9 (Homo sapiens) (P11712 whole entry, looked up): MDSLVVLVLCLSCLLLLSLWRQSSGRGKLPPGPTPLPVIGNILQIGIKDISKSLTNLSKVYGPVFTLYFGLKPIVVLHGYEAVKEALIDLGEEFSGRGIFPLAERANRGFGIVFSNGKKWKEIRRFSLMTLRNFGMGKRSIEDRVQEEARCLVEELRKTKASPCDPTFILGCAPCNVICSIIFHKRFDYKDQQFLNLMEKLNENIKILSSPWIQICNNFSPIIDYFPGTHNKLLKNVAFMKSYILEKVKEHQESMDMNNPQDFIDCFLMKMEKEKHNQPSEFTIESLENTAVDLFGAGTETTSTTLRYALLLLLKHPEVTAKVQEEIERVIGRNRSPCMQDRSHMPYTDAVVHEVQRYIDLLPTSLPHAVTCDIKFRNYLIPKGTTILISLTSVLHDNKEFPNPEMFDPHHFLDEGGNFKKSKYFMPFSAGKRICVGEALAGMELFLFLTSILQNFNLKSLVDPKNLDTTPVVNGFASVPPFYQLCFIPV
Outline: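 Turnover of Luciferin-H (100uM, KM) by 10nM human CYP2C9 was measured over 60 min at 37C with NADPH regeneration; inhibitors and some substrates reduce luminescence. Data normalized to sulphaphenazole 57uM.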

[21] = target: Cytochrome P450 3A4 (Homo sapiens) (UniProt P08684); test: qHTS Assay for Inhibitors and Substrates of Cytochrome P450 3A4 (AID 884); note: potency is the fitted concentration of half-maximal effect; nearly all actives have a fitted effect of over 50% in size
Outline: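 Luminescent readout of luciferin produced by CYP3A4 (20 nM) dealkylation of Luciferin-PPXE, 25 uM (its KM). NADPH-driven reaction ran 60 min at RT after 10 min compound preincubation; data scaled to 57 uM ketoconazole as 100% inhibition.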

[22] = Cell Viability qHTS for small molecule stabilizers of the endoplasmic reticulum resident proteome (AID 1508629); conditions: cell viability counter-screen, 100 nM thapsigargin for final 4 h
[23] = Primary qHTS for small molecule stabilizers of the endoplasmic reticulum resident proteome: Secreted ER Calcium Modulated Protein (SERCaMP) assay (AID 1508630); note: % is set by controls: 0 for no effect and ±100 for the full control effect
Outline: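 The SH-SY5Y reporter protocol was run at 3 concentrations up to 38.3 uM (primary) or 11 concentrations (follow-up): 16 h compound, 100 nM thapsigargin for 4 h, then extracellular luciferase luminescence.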

COc1cccc(Cn2c(=O)c(-c3ccccc3)nc3cnc(N4CCNCC4)nc32)c1
11.2%: max response ([8]; measured here: lipid channel max response)
inactive: Potency [1] > 11.4 µM | Potency [3] > 9.22 µM | Potency [4] > 46 µM | Potency [5] | Potency [6] | activity change, negative = inhibition ([8]; at 57.5 µM (top of the series)) 4.45% | Potency [9] | Potency [10] | Potency [11] | Potency [12] | Potency [13]
active: Potency [2] 3.16 µM | Potency [7] 3.16 µM
8.56%: max response ([8]; measured here: cell count channel max response)

COCCn1c(=O)c(-c2ccccc2)nc2cnc(N3CCNCC3)nc21
active: Potency [7] 3.16 µM
inactive: Potency [3] > 9.22 µM | Potency [4] > 46 µM | outcome [14] | Potency [5] | Potency [13]

COc1cccc(Nc2ncc3nc(-c4ccccc4)c(=O)n(C[C@H]4CCCO4)c3n2)c1
active: Potency [17] 39.8 µM
inactive: Potency [1] > 11.4 µM | activity change, negative = inhibition [15] -8.66% | activity, negative = inhibition [16] 4.51% | Potency [3] > 9.22 µM | Potency [4] > 46 µM | outcome [14] | Potency [5]

COCCn1c(=O)c(CCc2ccccc2)nc2cnc(OC)nc21
inactive: Potency [1] > 11.4 µM | activity change, negative = inhibition [18] -6.75% | activity change, negative = inhibition [15] -10.3% | activity, negative = inhibition [16] -4.28% | Potency [3] > 9.22 µM | Potency [4] > 46 µM | Potency [6] | Potency [13]
active: Potency [2] 10 µM | Potency [19] 0.794 µM

COCCn1c(=O)c(-c2ccccc2)nc2cnc(OCc3ccccc3)nc21
active: Potency [17] 39.8 µM
inactive: Potency [1] > 11.4 µM | activity change, negative = inhibition [18] -11.6% | activity change, negative = inhibition [15] 0.0505% | activity, negative = inhibition [16] -5.1% | Potency [3] > 9.22 µM | Potency [4] > 46 µM | Potency [5]

COCCn1c(=O)c(-c2cc(F)cc(F)c2)nc2cnc(N3CCNCC3)nc21
active: Potency [2] 6.31 µM | Potency [20] 1.26 µM
inactive: Potency [1] > 11.4 µM | Potency [3] > 9.22 µM | Potency [4] > 46 µM | outcome [14] | Potency [5] | Potency [6] | Potency [13]

COc1ccc(-n2c(=O)c(C)nc3cnc(N4CCNCC4)nc32)cc1
inactive: Potency [1] > 11.4 µM | activity change, negative = inhibition [18] -6.88% | activity change, negative = inhibition [15] -7.6% | activity, negative = inhibition [16] 7.09% | Potency [3] > 9.22 µM | Potency [4] > 46 µM | outcome [14] | Potency [6] | Potency [13]
active: Potency [2] 15.8 µM

N#CCCn1c(=O)c(CCc2ccccc2)nc2cnc(Oc3cccc(Cl)c3)nc21
inactive: Potency [1] > 11.4 µM | activity change, negative = inhibition [15] -8.5% | Potency [3] > 9.22 µM | Potency [4] > 46 µM | outcome [14] | Potency [5] | Potency [6] | max response [22] 7.03%
active: Potency [20] 3.16 µM | Potency [21] 0.794 µM | Potency [19] 6.31 µM

CC1=CC[C@@]2(CO)COC(c3ccccc3O)C1C2 (some centres not stated)
inactive: Potency [23]

COc1ccc2c(c1)OC[C@H]1c3cc4c(cc3O[C@@H]21)OCO4
inactive: Potency [23]

O=c1oc2cc(O)ccc2cc1-c1ccc2c(c1)OCCO2
inactive: Potency [23]

CCCCN(CC)CCOc1cccc2ccccc12
inactive: Potency [23]

COc1cc2c(cc1OC)C(C(=O)c1ccc(OC)c(OC)c1O)=NCC2
inactive: Potency [23]
